Assay results as given in PubChem BioAssay (NCATS).
Inconclusive results are not listed. A call without a number means that no potency is given here. Active and inactive are the calls of the source. Unless noted, calls come from the whole dose curve; as a rule, active = well fitted curve in the direction sought with a large enough effect in the repeat runs; inconclusive = weak or mixed curves; inactive = no such curve, though single readings can be large; an effect the other way counts as inactive or inconclusive.

Tests used:
[1] = Primary qHTS for small molecule stabilizers of the endoplasmic reticulum resident proteome: Secreted ER Calcium Modulated Protein (SERCaMP) assay (AID 1508630; active = well fitted curve in the direction sought with a large enough effect; an effect the other way counts as inactive or inconclusive); details: SH-SY5Y GLuc-SERCaMP (Gaussia luciferase released on ER calcium loss) secretion, thapsigargin, luminescence; series mostly up to 38.4 µM
Procedure, shortened: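 GLuc-SERCaMP-expressing SH-SY5Y cells, pretreated 16 h with compound, are challenged with thapsigargin to empty ER calcium stores; after 4 h, coelenterazine is added directly to the medium and luminescence is imaged.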

[2] = A High-Content qHTS Against Drug Library for the Identification of Small Molecules that Inhibit DYT1 Early Onset Primary Dystonia-Associated Cell Pathology (AID 1645839; calls by dose curve; note: potency is the fitted concentration of half-maximal effect); details: HEK293 Flp-In EGFP-delE TorsinA, punctate imaging, 48 h; series mostly up to 46.1 µM
Procedure, shortened: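 Flp-In T-REx 293 cells with tetracycline-inducible EGFP-delE hTOR1A (WT EGFP-hTOR1A as reference), 800 cells/well; compound added with tetracycline, 48 h at 37 C. Fixed, permeabilized cells imaged; %pathology (punctate TorsinA) primary, cell count counterscreen.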

[3] = target: Cytochrome P450 2C9 (Homo sapiens) (UniProt P11712); assay: Cytochrome P450 family 2 subfamily C member 9 (CYP2C9) small molecule antagonists: luciferase biochemical (cell-free) qHTS assay (AID 1645842); details: P450-Glo CYP2C9 enzyme assay, luciferin luminescence; series mostly up to 57.4 µM; note: nearly all actives have a fitted effect of over 55% in size; note: potency is the fitted concentration of half-maximal effect
Sequence of Cytochrome P450 2C9 (Homo sapiens) (P11712 whole entry, looked up): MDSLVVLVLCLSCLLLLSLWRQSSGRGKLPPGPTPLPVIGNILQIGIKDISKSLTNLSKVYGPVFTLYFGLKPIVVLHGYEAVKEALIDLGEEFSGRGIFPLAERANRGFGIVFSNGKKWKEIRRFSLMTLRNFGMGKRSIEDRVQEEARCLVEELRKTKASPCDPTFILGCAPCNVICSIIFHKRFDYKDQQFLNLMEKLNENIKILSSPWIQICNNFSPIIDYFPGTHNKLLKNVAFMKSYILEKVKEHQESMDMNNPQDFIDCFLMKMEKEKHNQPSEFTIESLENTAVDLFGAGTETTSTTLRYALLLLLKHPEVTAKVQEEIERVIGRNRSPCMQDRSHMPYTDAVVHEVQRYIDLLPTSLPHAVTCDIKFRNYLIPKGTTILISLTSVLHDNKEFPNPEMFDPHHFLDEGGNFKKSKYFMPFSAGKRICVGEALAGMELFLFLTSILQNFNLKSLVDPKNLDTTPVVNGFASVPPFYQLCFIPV
Procedure, shortened: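 Luminescence, after 20 min with luciferin detection reagent, reflected CYP2C9 turnover during a 1 h NADPH-driven reaction at 37C. Enzyme-substrate mix contained 0.4% bovine serum albumin and was preincubated with compound 10 min at room temperature.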

[4] = Primary qHTS for inhibitors of nuclear receptor binding SET domain protein 2 (NSD2) in an isogenic RCH-ACV NSD2 p.E1099K mutant (9B) (AID 1645876; active = well fitted curve in the direction sought with a large enough effect; an effect the other way counts as inactive or inconclusive; note: nearly all actives have a fitted effect of over 70% in size); details: RCH-ACV NSD2 E1099K (9B) viability, CellTiter-Glo, 72 h; series mostly up to 44.9 µM
[5] = Primary qHTS for inhibitors of nuclear receptor binding SET domain protein 2 (NSD2) in an RCH-ACV wild type WT cells (2C) (AID 1645877; active = well fitted curve in the direction sought with a large enough effect; an effect the other way counts as inactive or inconclusive; note: nearly all actives have a fitted effect of over 70% in size); details: RCH-ACV (leukaemia line) NSD2 WT (2C) viability, CellTiter-Glo, 72 h; series mostly up to 44.9 µM
[6] = target: Cytochrome P450 2D6 (Homo sapiens) (UniProt P10635); assay: Cytochrome P450 family 2 subfamily D member 6 (CYP2D6) small molecule antagonists: luciferase biochemical (cell-free) qHTS assay (AID 1645840); details: P450-Glo CYP2D6 enzyme, luciferin luminescence, 1 h; series mostly up to 57.4 µM; note: nearly all actives have a fitted effect of over 55% in size; note: potency is the fitted concentration of half-maximal effect
Sequence of Cytochrome P450 2D6 (Homo sapiens) (P10635 whole entry, looked up): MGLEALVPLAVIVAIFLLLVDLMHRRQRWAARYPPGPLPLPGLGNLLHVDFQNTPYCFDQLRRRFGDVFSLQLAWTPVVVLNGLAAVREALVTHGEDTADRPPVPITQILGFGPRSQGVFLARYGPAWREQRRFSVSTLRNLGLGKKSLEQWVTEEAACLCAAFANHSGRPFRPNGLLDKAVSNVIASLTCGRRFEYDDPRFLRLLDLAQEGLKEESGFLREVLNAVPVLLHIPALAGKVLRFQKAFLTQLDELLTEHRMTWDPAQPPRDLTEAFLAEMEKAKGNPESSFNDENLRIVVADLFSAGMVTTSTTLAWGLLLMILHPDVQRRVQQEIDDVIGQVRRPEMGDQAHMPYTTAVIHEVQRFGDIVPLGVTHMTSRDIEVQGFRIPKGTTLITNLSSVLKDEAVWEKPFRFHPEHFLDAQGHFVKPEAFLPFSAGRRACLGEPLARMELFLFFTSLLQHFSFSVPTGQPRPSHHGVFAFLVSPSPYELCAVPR
Procedure, shortened: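 P450-Glo luminescent screen: recombinant CYP2D6 enzyme–proluciferin substrate mix preincubated with compound 10 min at room temperature, then NADPH regeneration added for 1 h at room temperature. Detection reagent added for 20 min; luciferin light read as relative luminescence units.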

[7] = target: Cytochrome P450 3A4 (Homo sapiens) (UniProt P08684); assay: Cytochrome P450 family 3 subfamily A member 4 (CYP3A4) small molecule antagonists: luciferase qHTS assay (AID 1645841); details: P450-Glo CYP3A4 enzyme assay, luciferin luminescence; series mostly up to 57.4 µM; note: nearly all actives have a fitted effect of over 45% in size
Sequence of Cytochrome P450 3A4 (Homo sapiens) (P08684 whole entry, looked up): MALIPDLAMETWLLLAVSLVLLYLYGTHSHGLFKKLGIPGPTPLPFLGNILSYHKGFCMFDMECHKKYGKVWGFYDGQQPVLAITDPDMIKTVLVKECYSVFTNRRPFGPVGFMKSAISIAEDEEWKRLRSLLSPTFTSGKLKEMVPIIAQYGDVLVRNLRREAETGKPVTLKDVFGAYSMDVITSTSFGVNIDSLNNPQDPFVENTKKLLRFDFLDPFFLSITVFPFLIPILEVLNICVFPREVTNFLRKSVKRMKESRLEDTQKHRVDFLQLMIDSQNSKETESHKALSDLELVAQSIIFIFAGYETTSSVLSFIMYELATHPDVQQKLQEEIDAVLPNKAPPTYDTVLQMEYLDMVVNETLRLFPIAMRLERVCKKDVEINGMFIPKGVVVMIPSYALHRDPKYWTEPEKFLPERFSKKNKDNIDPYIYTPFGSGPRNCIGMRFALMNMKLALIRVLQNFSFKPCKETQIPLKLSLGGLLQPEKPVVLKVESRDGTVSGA
Procedure, shortened: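 P450-Glo CYP3A4 enzyme with proluciferin substrate preincubated 10 min with compound at room temperature, then NADPH regeneration 1 h. Luciferin detection reagent added for 20 min; luminescence recorded. Ketoconazole positive control.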

[8] = target: N-terminal Xaa-Pro-Lys N-methyltransferase 1 (Homo sapiens) (UniProt Q9BV86); assay: Confirmatory qHTS for Inhibitors of N-terminal methyltransferase 1 (NTMT1): MTaseGlo Assay (AID 1645874; active = well fitted curve in the direction sought with a large enough effect; an effect the other way counts as inactive or inconclusive; note: potency is the fitted concentration of half-maximal effect; nearly all actives have a fitted effect of over 65% in size); details: NTMT1 enzyme, MTase-Glo SAH luminescence; series mostly up to 100 µM
Sequence of N-terminal Xaa-Pro-Lys N-methyltransferase 1 (Homo sapiens) (Q9BV86 whole entry, looked up): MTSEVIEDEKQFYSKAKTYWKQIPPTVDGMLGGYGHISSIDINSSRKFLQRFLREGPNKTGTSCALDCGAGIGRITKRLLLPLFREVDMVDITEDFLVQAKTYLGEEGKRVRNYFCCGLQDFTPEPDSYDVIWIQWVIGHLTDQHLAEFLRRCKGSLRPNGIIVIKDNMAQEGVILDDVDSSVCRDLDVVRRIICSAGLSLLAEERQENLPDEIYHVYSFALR
Procedure, shortened: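 NTMT1 (125 nM) preincubated 15 min with compound and 100 uM SAM, then 1 uM SPKRIA peptide added for 30 min at room temperature. SAH detected by MTase-Glo luminescence; normalized to no-enzyme and DMSO controls, fitted to 4-parameter Hill.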

Compound	outcome [1]	Potency [2]	Potency [3]	Potency [4]	Potency [5]	Potency [6]	outcome [7]	Potency [8]
CC1CC(OC(=O)c2ccccc2O)CC(C)(C)C1 (configuration not stated)	inactive	inactive	inactive	inactive	inactive	–	–	–
C[C@@H](c1ncncc1F)C(O)(Cn1cncn1)c1ccc(F)cc1F (some centres not stated)	–	inactive	–	–	–	inactive	–	–
CCN(CC)S(=O)(=O)c1ccc(C(=O)O)cc1	–	inactive	–	inactive	inactive	inactive	inactive	–
NC(=O)NS(=O)(=O)c1ccc(N)cc1	–	inactive	inactive	–	–	inactive	–	–
CN(C/C=C/C#CC(C)(C)C)Cc1cccc2ccccc12	inactive	inactive	–	inactive	–	0.0347 µM (active)	–	–
Cc1cccc(Nc2ccccc2C(=O)O)c1C	inactive	–	–	inactive	inactive	inactive	–	–
CCCCCCCCCCCCCCCCC(C(=O)O)C(O)(CC(=O)O)C(=O)O (configuration not stated)	inactive	7.94 µM (active)	inactive	–	–	–	–	17 µM (active)
CCCCCCCC(=O)OCC(O)CO (configuration not stated)	inactive	inactive	–	inactive	inactive	inactive	–	–
c1ccc2[nH]ccc2c1	–	inactive	inactive	inactive	inactive	inactive	–	–
CC(=O)SC[C@@H](Cc1ccccc1)C(=O)NCC(=O)OCc1ccccc1	–	inactive	1.23 µM (active)	–	–	6.17 µM (active)	–	–
O=C(c1ccccc1)C(O)c1ccccc1 (configuration not stated)	–	inactive	inactive	inactive	–	inactive	–	–
C[C@]1(Cn2ccnn2)[C@H](C(=O)O)N2C(=O)C[C@H]2S1(=O)=O	–	inactive	inactive	inactive	inactive	inactive	–	–
CC(=O)N1C[C@H](O)C[C@H]1C(=O)O	–	inactive	inactive	–	–	inactive	–	–
CC1(C)S[C@@H]2[C@H](N=CN3CCCCCC3)C(=O)N2[C@H]1C(=O)O	–	inactive	inactive	inactive	inactive	inactive	–	–
